Experimental data: PubChem BioAssay (NCI)
The panel holds about 83,000 compounds, 20% with a hit somewhere; the sample as a whole holds those more often.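 Single-dose data. Exposure time 48 hours. Values below 10 considered active.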 Values without a mark were called inactive. Activity calls are given as the source filed them.

Experiments:
Test in all cases: NCI-60 one-dose screen, 48 h (100 = growth as untreated, 0 = no growth, -100 = all killed)
Details in all cases: 10 µM unless noted
RPMI-8226 leukemia = test system: RPMI-8226 leukemia
OVCAR-8 ovarian = test system: OVCAR-8 ovarian
OVCAR-5 ovarian = test system: OVCAR-5 ovarian
OVCAR-4 ovarian = test system: OVCAR-4 ovarian
SK-OV-3 ovarian = test system: SK-OV-3 ovarian
IGROV1 ovarian = test system: IGROV1 ovarian
OVCAR-3 ovarian = test system: OVCAR-3 ovarian
HS 578T breast = test system: HS 578T breast
NCI/ADR-RES ovarian = test system: NCI/ADR-RES ovarian

SMILES	growth (RPMI-8226 leukemia)	growth (OVCAR-8 ovarian) [%]	growth (OVCAR-5 ovarian) [%]	growth (OVCAR-4 ovarian)	growth (SK-OV-3 ovarian) [%]	growth (IGROV1 ovarian)	growth (OVCAR-3 ovarian)	growth (HS 578T breast) [%]	growth (NCI/ADR-RES ovarian)
N#CC1=C(N)Oc2ccc3ccccc3c2C1c1ccccc1Cl (configuration not stated)	32.9%	61.8	77.2	78.9%	55.9	34.1%	31.2%	40.4	9.51% (active)
CN1CCN(CCOc2ccc(-c3cnc4c(-c5ccccc5F)cnn4c3)cc2)CC1	-9.99% (active)	40.7	80.4	63.6%	94.2	57.3%	20.3%	76.9	48.8%
COc1cc(/C=N/NC(=S)NNC(=S)NC2CCCCC2)cc(OC)c1OC	70.1%	97.8	106	86.3%	110	89.9%	103%		97.5%
COc1ccc(OCC(CO)N2CCN(c3ccccc3)CC2)cc1 (configuration not stated)		93.6	103	92.4%	106	112%	102%	96.6	99.9%
Cn1cc(-c2csc(-c3cn(C(=O)OC(C)(C)C)c4ccccc34)n2)c2cccnc21	75.3%	76.3	104		74.9	59.8%	14.6%	73.1	29.3%
Cc1ccc2c(c1)c1nc3cc(C)c(C)cc3nc1n2CCN(C)C	1.96% (active)	18.4		33.1%	30.9	6.96% (active)	29.7%	50.1	12.8%
Cc1ccc2c(c1)c(-c1nc(-c3c[nH]c4ncccc34)cs1)cn2C	72.7%	104	68.6		102	99.2%	139%	109	89.4%
Cc1ccc(S(=O)(=O)Nc2ccc(-c3cc(-c4cccc(F)c4)c(C#N)c(=O)[nH]3)cc2)cc1	19.4%		99.9	67%	99.7	73.1%	82.6%	89.7	90.7%
COC(=O)[C@]12CC[C@@H](C)[C@H](C)[C@@H]1C1=CC[C@@H]3[C@@]4(C)CC(=O)[C@H](OC(=O)c5ccco5)[C@@]5(C)COC(=C45)C[C@@]3(C)[C@]1(C)CC2		28.5	69.2	19.6%	36.1	53%	43.5%	61.4	33.3%
COc1ccc(-c2c(-c3nc4ccc(N5CCOCC5)cc4[nH]3)[nH]c(C)c2C(C)=O)cc1	3.61% (active)	50.5	48.2	45.1%	27.7	23.8%	46%	22.3	38.7%
CCCCCCCC(=O)SCC/C=C/[C@@H]1CC(=O)NCc2cccc(n2)CN(Cc2ccc3ccccc3c2)CC(=O)N[C@@H](C(C)C)C(=O)O1	32.6%		26.2	66.3%	24.5	53.2%	47.3%	34.9	30.8%
CCCCC(=O)OC1CCCCC1C (configuration not stated)		87	90.9	104%	89.4	106%	107%	97.6	96.7%
C=C(C)[C@@H]1CC[C@]2(/C=N/Nc3ccncc3)CC[C@]3(C)[C@H](CC[C@@H]4[C@@]5(C)CCCNC(C)(C)[C@@H]5CC[C@]43C)[C@@H]12	28.7%		105	89.9%	113	96.4%	84.5%	83.2	94.5%
COc1ccc2c(c1)c(-c1nc(-c3c[nH]c4ncccc34)cs1)cn2C		80.8	55		63.9	59.8%	103%	77.2	
COc1cc2ncnc(Nc3ccc(OCc4cccc(F)c4)c(Cl)c3)c2cc1NC(=O)C1CCCC1	89.9%	76.9	88.9	100%	13	52.2%	77.9%	91.8	71.6%
O=c1[nH]ncc(Br)c1Br	23.9%		115	-100% (active)	122	51.2%	-100% (active)		38.1%
O=c1[nH]c(=S)[nH]c2nc[nH]c12	99.2%			107%	112	105%	115%		95.1%
CC(=O)O[C@H]1CC[C@@]2(C)C(=CC[C@@H]3[C@@H]2CC[C@]2(C)C(=O)N(O)C(=O)C[C@@H]32)C1	52.8%	101			93.2	83.3%	102%	106	100%
Cc1cc(C)c(NC(=O)c2sc3nc4c(cc3c2N)CCCC4)c(C)c1		62.3		60.9%	51.3	62.5%	18.1%	46.2	18.4%
CCCCCC1CCCCN1C(=O)OCC (configuration not stated)	103%	107	94.7	105%	98.5	104%	109%		111%
